Bioassay records (PubChem)
MPTP inh: inhibitors of mitochondrial permeability transition pore; actives 1.4% (n = 360,000); AID 602449; isolated mouse mitochondria, Ca2+ swelling absorbance, 30 min; inhibition, % at 10 µM;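 active = inhibition of 50% or more, scaled per plate between neutral and stimulator controls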;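 note: 0% = DMSO wells given calcium and 100% = 1 mM EGTA wells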
GRIN3A LBD mod: modulates the human NR3A ligand-binding domain; NR3A LBD differential scanning fluorimetry, Tm shift; 0% = protein alone, 100% = glycine-bound protein; Tm shift relative to glycine control, % at 25 µM; actives 2.5% (n = 340,000); AID 1259313;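 active = melting temperature shift of at least 10% of the positive control shift, at one fixed dose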
ANO1 block: blocks the mouse calcium-activated chloride channel TMEM16A | normalized B-score (activity score, 25-100; higher = stronger inhibition) at 10 µM | HEK293 TMEM16A/YFP iodide influx fluorescence, ionomycin | Q8BHY3 | actives 1.2% (n = 310,000);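 active = ratio plate-corrected score three or more library SD toward inhibition, starting fluorescence score within five deviations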;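 note: score derived from kinetic fluorescence span divided by baseline fluorescence per well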
Target sequence (Q8BHY3 whole entry, looked up): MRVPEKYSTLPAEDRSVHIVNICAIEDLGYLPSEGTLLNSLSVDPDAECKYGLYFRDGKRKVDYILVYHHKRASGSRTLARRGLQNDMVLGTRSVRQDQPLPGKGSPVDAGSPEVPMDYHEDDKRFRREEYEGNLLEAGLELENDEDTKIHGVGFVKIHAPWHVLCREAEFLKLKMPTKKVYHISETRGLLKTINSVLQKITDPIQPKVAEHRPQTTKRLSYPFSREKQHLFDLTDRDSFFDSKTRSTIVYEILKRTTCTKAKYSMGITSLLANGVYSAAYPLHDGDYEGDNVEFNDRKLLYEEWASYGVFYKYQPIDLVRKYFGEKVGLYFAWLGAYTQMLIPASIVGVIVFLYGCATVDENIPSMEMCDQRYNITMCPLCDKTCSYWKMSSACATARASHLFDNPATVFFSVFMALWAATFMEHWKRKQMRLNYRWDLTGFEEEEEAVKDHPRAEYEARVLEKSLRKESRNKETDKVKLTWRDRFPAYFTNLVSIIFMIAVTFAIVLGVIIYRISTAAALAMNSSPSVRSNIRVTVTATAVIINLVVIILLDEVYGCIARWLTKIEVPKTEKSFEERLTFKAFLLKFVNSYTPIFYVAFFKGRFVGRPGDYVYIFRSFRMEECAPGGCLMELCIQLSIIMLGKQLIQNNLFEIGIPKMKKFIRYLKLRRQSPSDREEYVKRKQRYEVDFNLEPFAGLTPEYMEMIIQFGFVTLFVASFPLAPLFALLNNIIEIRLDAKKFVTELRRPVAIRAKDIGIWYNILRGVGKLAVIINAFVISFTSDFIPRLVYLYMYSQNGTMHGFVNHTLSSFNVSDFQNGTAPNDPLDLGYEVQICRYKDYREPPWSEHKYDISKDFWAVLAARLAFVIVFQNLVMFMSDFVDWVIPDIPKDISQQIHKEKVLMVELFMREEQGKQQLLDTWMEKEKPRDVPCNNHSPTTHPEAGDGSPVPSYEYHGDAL
ANO1 activ: activates or potentiates the mouse TMEM16A chloride channel. actives 0.3% (n = 340,000). Q8BHY3. HEK293 TMEM16A/YFP-H148Q/I152L, iodide quench fluorescence; stronger effect = lower value. AID 623877. B-score at 10 µM;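 active = fluorescence-ratio B-score plate-corrected deviation score at least 3 library SD below zero, with starting fluorescence score within 5 deviations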;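 note: channel opened by trigger with iodide after compound preincubation; score built on the fluorescence ratio of max minus min over baseline; more negative score means more quench and so TMEM16A activation or potentiation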
CRFBP-R2 block: antagonists of CRF-binding protein/CRF-R2 receptor complex; actives 0.59% (n = 350,000); inhibition, % at 11.8 µM; AID 588475; HEK293 CRF-R2/CRF-BP, CRF-induced calcium fluorescence;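 active = inhibition of the ligand-induced calcium signal above about 50% at the single tested concentration, limit read from the data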
CRFBP-R2 agonist: CRF-BP/CRF-R2 complex agonism; HEK293 CRF-R2/CRF-BP, calcium dye fluorescence (FLIPR); percent of saturating CRF peptide response; activation, % at 13.2 µM; actives 0.46% (n = 350,000); AID 588473;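 active = activation of at least 50%, plus an integration ratio under a set limit after plate pattern correction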;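 note: plate controls were neutral control wells without compound for no effect and CRF at EC100 for full effect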
Rh123 counter: Rhodamine 123 counter-screen of mitochondrial pore hits. shares compounds with MPTP inh. isolated mitochondria, membrane potential, Rhodamine 123 fluorescence. inhibition, % at 10 µM. actives 78% (n = 5,000); in the data active = inhibition above about 22%;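 note: 0% = DMSO vehicle and 100% = positive control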
MPTP abs DR: dose response confirmation of mitochondrial permeability transition pore inhibitors; IC50, µM; shares compounds with MPTP inh; isolated mitochondria swelling, absorbance; actives 58% (n = 780); in the data active = IC50 below about 20 µM
MPTP cs DR: counter-screen for mitochondrial permeability transition pore inhibitors, dose response. isolated mitochondria counterscreen, fluorescence read-out. shares compounds with MPTP inh. actives 49% (n = 780). IC50, µM; in the data active = IC50 below about 80 µM
* marks the source's active call; other numbers are inactive results; i = inactive; nt = not tested or not shown. Hits are enriched below; roughly 5.1% of the tested compounds scored in any of these assays.

SMILES	MPTP inh	GRIN3A LBD mod	ANO1 block	ANO1 activ	CRFBP-R2 block	CRFBP-R2 agonist	Rh123 counter	others
O=[N+]([O-])c1ccc(Cl)c(CN2CCN(c3ncccn3)CC2)c1	2	-1	i	i	5	0	nt
COc1ccc([C@H]2CC(=O)C=C(c3ccnc4ccc(Cl)cc34)C2)cc1	89*	-6	nt	i	-4	1	99*
O=C(Nc1ccccc1)Nc1ccccc1NS(=O)(=O)c1cccs1	61*	22*	i	i	4	1	65*
CC(CC(=O)N1CCN(S(=O)(=O)c2ccc(Cl)cc2)CC1)n1cncn1 (stereo unspecified)	-1	1	i	i	-5	0	nt
O=C(Nc1cccc(Br)c1)c1ccc(Cl)c(S(=O)(=O)N2CCOCC2)c1	54*	-3	i	i	-96	8	75*
CC1(O)CC(c2ccc(Cl)cc2)=NN1C(=O)c1ccc([N+](=O)[O-])cc1 (stereo unspecified)	73*	-3	i	i	100*	74*	81*
CCOC(=O)C1(Cc2ccccc2)CCCN(Cc2cnn(CC)c2)C1 (stereo unspecified)	64*	1	i	i	-5	-4	-2	MPTP abs DR=>100;MPTP cs DR=>80
CCOC(=O)/C(C(=O)Nc1ccccc1Cl)=C1/NC(C)(C)Cc2ccccc21	3	-28	i	i	-42	-2	nt
CCOC(=O)N(C)c1c(CC)nc2c(OCc3cccc(Cl)c3)cccn12	0	nt	nt	nt	nt	nt	nt
CCOc1ccccc1N1CCN(C(=O)c2ccccc2)CC1	1	-3	i	i	-9	-1	nt
Cc1snc(S(=O)(=O)/C(C#N)=N/Nc2ccc(C(F)(F)F)cc2)c1C#N	90*	24*	i	i	-8	3	103*
Oc1c(Br)cc(Br)cc1CNc1ccc(F)cc1	78*	11*	i	i	-8	2	81*
CCOC(=O)c1nc(NCc2ccccc2)c2ccccc2n1	0	-2	i	i	-1	0	nt
Cc1cc(C)nc(SCc2nnc(SCC(=O)Nc3ccc(C)c(C)c3)n2Cc2ccco2)n1	0	1	i	i	17	0	nt
CSc1cccc(NC(=O)C(=O)NCc2ccccc2)c1	1	-1	i	i	8	0	nt
O=C(CC(=O)c1ccccn1)c1ccccc1	0	3	nt	i	2	24	nt
Cc1cccc(Nc2nc(N)c([N+](=O)[O-])c(N3CC(C)CC(C)C3)n2)c1 (stereo unspecified)	56*	5	i	i	-49	-1	-6	MPTP abs DR=>100;MPTP cs DR=63*
COc1cccc(NC(=O)Nc2ccc(C(C)(C)C)cc2)c1	79*	18*	nt	i	-33	3	81*
CC(C)(C)c1ccc(C2CC2C(=O)N/N=C\c2ccc[nH]2)cc1 (stereo unspecified)	105*	-3	i	i	8	0	98*
CC(=O)NC(=S)Nc1ccc(NC(=S)NC(=O)c2cccs2)cc1	1	2	i	i	-12	0	nt
O=C(c1cccc(-c2ccccc2F)c1)N1CC[C@@H](N2CCC(O)CC2)[C@H](O)C1	-1	-6	i	i	6	0	nt
O=C(Nc1ccc(Br)cc1)Nc1ccccc1Cl	78*	21*	i	i	-5	4	103*
CN(C(=O)COC(=O)c1c2c(nc3ccccc13)CCCC2)c1c(N)n(Cc2ccccc2)c(=O)[nH]c1=O	-1	-3	i	i	4	0	nt
O=C(NCC1CCCO1)c1cccc(Oc2ccc([N+](=O)[O-])cc2)c1 (stereo unspecified)	0	-1	i	i	14	0	nt
CC(C)N(C(=S)Nc1cccc(C(F)(F)F)c1)C(C)c1ccccn1 (stereo unspecified)	92*	-2	100*	i	1	2	83*
SMILES	MPTP inh	GRIN3A LBD mod	ANO1 block	ANO1 activ	CRFBP-R2 block	CRFBP-R2 agonist	Rh123 counter	others
COc1cc(CNCCO)ccc1OCC(=O)Nc1ccc(Br)cc1	59*	-2	i	i	2	0	-10	MPTP abs DR=i;MPTP cs DR=>80
C=CC(C)(C)c1c2occc2c(O)c2ccc(=O)oc12	74*	-4	nt	i	16	24	84*
N#C/C(=C(/O)CCl)c1nc2c(s1)CCc1ccccc1-2	55*	0	25*	i	-7	1	78*
O=C(N/N=C\c1cc(Br)ccc1O)c1ccc(S(=O)(=O)N2CCCCC2)cc1	66*	8	i	i	-27	36	53*
Cc1ccc(-c2cc(C(=O)Nc3ccc(S(=O)(=O)N4CC(C)OC(C)C4)cc3)[nH]n2)c(O)c1 (stereo unspecified)	51*	30*	i	i	-9	2	69*
O=[N+]([O-])c1ccc(O)c(C(C#Cc2ccccc2)N2CCOCC2)c1 (stereo unspecified)	68*	-1	i	i	-9	0	87*
O=C(Nc1ccccc1F)c1csc(COCCO)n1	1	nt	nt	nt	nt	nt	nt
Brc1ccccc1OCCCCn1cnc2ccccc21	85*	7	100*	i	-17	1	90*
N#CC(C#N)=NNc1ccc([N+](=O)[O-])cc1	90*	1	100*	i	19	21	78*
CN1/C(=C/C=C/c2n(C)c3cc([N+](=O)[O-])c([N+](=O)[O-])cc3[n+]2C)C(C)(C)c2ccccc21	81*	nt	nt	nt	11	-3	-9	MPTP abs DR=i;MPTP cs DR=<2.5*
O=C(CCS(=O)(=O)c1ccccc1)N(CCCN1CCOCC1)c1nc2ccc(F)cc2s1	0	2	i	i	nt	nt	nt
O=C(Nc1cccc([N+](=O)[O-])c1)NC1CCCCCCC1	80*	-2	i	i	4	1	95*
Oc1ccc(NC(=S)Nc2ccc(F)cc2)cc1	2	9	i	i	0	3	nt
CC1(C)N=C(N)N=C(N)N1c1ccc(CCCCc2ccccc2)cc1	64*	nt	nt	nt	-1	1	60*
COC(=O)C1CCCCN1C(=O)c1cc(COc2cccc3cnccc23)on1 (stereo unspecified)	93*	nt	25*	i	nt	nt	100*
COc1cc(/C=C(\C#N)C(=O)N2CCc3ccccc32)ccc1O	3	2	i	i	-23	1	nt
